# High-throughput results (PubChem BioAssay)
# This is a sample that favours compounds with a hit; in the whole collection about 18% have one here.
# TDP1 block: blocks human tyrosyl-DNA phosphodiesterase 1 | Q9NUW8 | recombinant TDP1, AlphaScreen DNA substrate cleavage | Potency, µM (top dose mostly 130 µM), without a hit: at the top dose activity change, negative = inhibition, hits mostly inhibitors | hit rate 0.28% among 350,000 | AID 485290; also: potency is read from the fitted curve at half-maximal effect; % is scaled to controls: 0 for no effect and ±100 for the full control effect; nearly all actives have a fitted effect of over 40% in size
# Target sequence (Q9NUW8 whole entry, looked up): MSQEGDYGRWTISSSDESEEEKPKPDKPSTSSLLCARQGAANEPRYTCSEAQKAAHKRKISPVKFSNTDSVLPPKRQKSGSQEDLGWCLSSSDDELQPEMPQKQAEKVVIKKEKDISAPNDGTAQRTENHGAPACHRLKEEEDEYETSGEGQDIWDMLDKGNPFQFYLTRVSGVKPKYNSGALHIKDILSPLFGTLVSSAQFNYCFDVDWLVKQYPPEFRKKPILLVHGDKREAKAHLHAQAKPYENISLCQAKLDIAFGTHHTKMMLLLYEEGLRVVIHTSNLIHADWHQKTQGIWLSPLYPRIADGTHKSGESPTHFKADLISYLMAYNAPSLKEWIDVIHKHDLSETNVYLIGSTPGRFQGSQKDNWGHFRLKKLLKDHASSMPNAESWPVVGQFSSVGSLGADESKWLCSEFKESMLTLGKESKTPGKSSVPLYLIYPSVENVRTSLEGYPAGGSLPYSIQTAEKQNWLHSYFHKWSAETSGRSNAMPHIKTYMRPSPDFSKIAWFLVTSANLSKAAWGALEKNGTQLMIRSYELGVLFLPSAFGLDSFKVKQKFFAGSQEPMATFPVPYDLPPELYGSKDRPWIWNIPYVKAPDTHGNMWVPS
#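 Steps: enzyme plus compound, 15 min RT; add biotin/phosphotyrosine-FITC oligonucleotide (15 nM final), react 5 min; add donor/acceptor beads (10 ug/ml final), 10 min; read AlphaScreen. Tdp1 at 1 nM final.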
# TGFb inhibitor: TGF-b pathway inhibition; HepG2 CAGA-GFP TGF-b/SMAD3 reporter, GFP fluorescence, 18 h; TGF-beta stimulated, 500 pg/mL final; Potency, µM (highest dose often 46.1 µM), for inactives: top-dose activity, negative = inhibition, hits mostly inhibitors; hit rate 1.2% among 410,000; also: potency is read from the fitted curve at half-maximal effect; % is scaled to controls: 0 for no effect and ±100 for the full control effect; nearly all actives have a fitted effect of over 65% in size
#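 HEPG2 CAGA-GFP cells (1000/well, DMEM with 1% FBS) were pre-incubated 2 h at 37 degrees C, given compound by pin tool, then stimulated with TGF-beta at 500 pg/mL final for 18 h before per-cell GFP fluorescence imaging.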
# TDP1 cell CPT: DT40-hTDP1 cell growth loss with CPT; hit rate 12% among 420,000; Potency, µM (doses to about 46.2 µM), for the others: at the top dose activity change, negative = growth inhibition, most hits filed as inhibitors; chicken DT40 Tdp1-/-;hTDP1 cells + 20 nM CPT, ATP luminescence, 48 h; also: potency is read from the fitted curve at half-maximal effect; % is scaled to controls: 0 for no effect and ±100 for the full control effect; nearly all actives have a fitted effect of over 55% in size
#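 Cell growth measured by CellTiter-Glo luminescence after a minimum 48 h, 37 C compound exposure with 20 nM CPT in Tdp1-knockout DT40 cells stably expressing hTDP1, seeded 400/well; qHTS titration format.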
# HepG2 tox: kills HepG2 cells in TGF-b inhibitor counter-screen; hit rate 0.76% among 410,000; HepG2 CAGA-GFP viability, ATP luminescence, 18 h; AID 588856; Potency, µM (highest dose often 46.1 µM), inactives show top-dose activity change, negative = cytotoxicity, hits mostly cytotoxic; also: potency is read from the fitted curve at half-maximal effect
#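 HepG2 CAGA-GFP cells (1000/well, DMEM with 1% FBS) received compound, then TGF-beta at 500 pg/mL final, and were incubated 18 hours at 37 degrees C. Viability was read by CellTiter-Glo luminescence. Media-only wells were set as complete cell-killing and DMSO as no toxicity.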
# DT40 TDP1 no CPT: qHTS for Inhibitors of human tyrosyl-DNA phosphodiesterase 1 (TDP1): qHTS in cells in absence of CPT; Potency, µM (titrated, usually from 46.2 µM), for the others: at the highest dose activity change, negative = growth inhibition, usual class: inhibitors; AID 686978, 2013; hit rate 15% among 420,000; DT40 Tdp1-/- hTDP1 cells, no CPT, ATP luminescence, 48 h; also: potency is read from the fitted curve at half-maximal effect; % is scaled to controls: 0 for no effect and ±100 for the full control effect; nearly all actives have a fitted effect of over 55% in size
#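 Luminescent ATP content (CellTiter-Glo) served as the growth readout. Knockout chicken DT40 cells expressing human TDP1 were exposed to compounds without camptothecin for a minimum 48 hr at 37 °C.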
# IL-1B inflam inh: inhibitors of inflammasome signaling (IL-1 beta secretion) | THP-1 LPS/ATP IL-1B secretion, AlphaLISA, 16 h; hits give low values | AID 743279 | hit rate 4.7% among 360,000 | activity change, % at 57.5 µM; in the data active = activity change below about -50%; inconclusive = mostly about -30% to -49%; also: % is scaled to controls: 0 for no effect and ±100 for the full control effect
#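 THP-1 cells pretreated 1 hr with compounds (up to 57.5 uM final), then stimulated with LPS (250 ng/mL final) plus ATP (1.25 mM final); secreted IL-1B measured by AlphaLISA after 16 hr, decreased signal indicating inhibition.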
# * hit, by the source's call; u = inconclusive; x = no result shown; [ ] = dose if it differs, or a comment. Unless noted, calls follow the shape of the dose curve; as a rule, active = well fitted curve in the direction sought with a large enough effect; inconclusive = small, poorly fitted or top-dose-only effect, or another doubt; inactive = no such curve, though single readings can be large; an effect the other way counts as inactive or inconclusive.
SMILES,TDP1 block,TGFb inhibitor,TDP1 cell CPT,HepG2 tox,DT40 TDP1 no CPT,IL-1B inflam inh
COC(=O)c1ccc2nc(-c3cccc(Cl)c3)c(Cc3ccccc3)n2c1,x,x,20.6µM*,x,10.3µM*,29.0
Cn1nc(-c2ccccc2F)c2cc(C(=O)NCc3ccccc3Cl)sc21,3.8%,-4.9%,u,-30.5%,u,x
CCc1ccc(Nc2n[n+](-c3ccccc3)c(-c3cccc(C)c3)s2)cc1,-11.0%,u,7.31µM*,-34.6%,5.8µM*,-20.4
c1cc(C2CCN(Cc3nc(-c4ccc5c(c4)OCO5)no3)CC2)ccn1,2.4%,-27.9%,20.6µM*,-26.7%,11.6µM*,-25.5
COc1cccc(C2=Nn3c(nnc3-c3ccccc3O)SC2)c1,7.4%,-4.8%,u,-17.2%,u,22.9
CCCC(=O)N(Cc1cc(=O)[nH]c2ccccc12)c1cccc(C)c1,x,-7.1%,-12.6%,-22.7%,u,-9.8
CC(C)(C)[C@H](N)C(=O)N[C@H]1CCC2C3CC=C4C[C@@H](O)CC[C@]4(C)C3CC[C@@]21C (stereo partly specified),3.4%,14.1µM*,4.61µM*,-96.6%,3.66µM*,-102.2*
N=C1S/C(=C\c2cccc3ccccc23)C(=O)N1c1ccc(F)cc1,-1.1%,-13.5%,5.17µM*,7.3%,3.66µM*,-24.6
O=C(Nc1cccc2cccnc12)c1ccc(Br)cc1Br,x,2.9%,3.8%,-1.2%,-3.9%,10.4
O=C(c1cccnc1Cl)N(Cc1ccccc1)Cc1ccccc1,1.2%,9.5%,u,1.4%,9.2µM*,-67.2*
CCOC(=O)c1cc2sccc2n1CC(=O)N1CCc2ccccc21,4.2%,6.2%,4.61µM*,-4.9%,11.6µM*,-3.6
CCOc1ccc(N2CC(NC(=O)c3ccc(S(=O)(=O)N4CCCCC4)cc3)CC2=O)cc1 (stereo unspecified),0.0%,-18.3%,u,4.5%,u,x
CC1=C(C(=O)N2CCOCC2)CC(CC(=O)NC2CC2)C(=O)N1Cc1ccc(C(C)(C)C)cc1 (stereo unspecified),x,u,-26.2%,-19.9%,-28.4%,11.3
CCN(CCCNC(=O)c1cc2c(Cl)nc3ccccc3c2s1)Cc1ccccc1,1.2%,-104.3%,u,-84.5%,23.1µM*,x
COc1ccc(NC(=O)c2ccc(-c3ccc(F)cc3)o2)cc1OC,x,-8.4%,20.6µM*,-24.4%,16.4µM*,-28.4
CC(Oc1ccc(Br)cc1)C(=O)Nc1ccc(S(=O)(=O)N(C)C2CCN(C)CC2)cc1 (stereo unspecified),-10.3%,u,11.6µM*,-39.7%,6.51µM*,-97.7*
CC(=O)Nc1cc(Br)ccc1O,4.9%,-14.1%,2.8%,2.0%,11.5%,0.9
C=CCN(c1ccccc1)S(=O)(=O)c1cccc(C(=O)NCC(c2ccc(F)cc2)N2CCOCC2)c1 (stereo unspecified),x,0.0%,13µM*,1.7%,16.4µM*,4.3
O=C(CSc1nnnn1C1CC1)N1CCN(c2cccc(Cl)c2)CC1,-2.0%,-22.1%,u,-20.3%,u,-19.1
O=C(Nc1ccc(-c2nc3ccccc3o2)c(O)c1)c1cc(-n2cnnc2)ccc1Cl,-9.1%,0.0%,25.9µM*,17.8µM*,u,-14.4
Cc1nc(-c2ccc(S(=O)(=O)N3CCN(c4ccc(F)cc4)CC3)cc2)co1,3.3%,-27.2%,u,-23.4%,u,x
Cc1ccc(-c2c(C(=O)N/N=C/c3c[nH]c4ccccc34)nnn2-c2nonc2N)cc1,1.5%,u,u,-60.8%,16.4µM*,-24.5
O=C(NCc1ccc(F)cc1)c1ccc(CSc2nc3ccncc3n2Cc2ccc(F)cc2)cc1,7.8%,u,23.1µM*,-13.4%,-96.9%,x
Cc1ccc(F)cc1NC(=O)C1CCCN(c2ncccn2)C1 (stereo unspecified),-2.6%,-12.5%,-10.2%,4.1%,-0.5%,-11.5
CC(=O)N1c2c(cc(Br)cc2S(=O)(=O)N2CCN(c3cc(C)ccc3C)CC2)CC1C (stereo unspecified),0.0%,u,16.4µM*,-16.4%,14.6µM*,x
SMILES,TDP1 block,TGFb inhibitor,TDP1 cell CPT,HepG2 tox,DT40 TDP1 no CPT,IL-1B inflam inh
COc1cccc(CC2(CO)CCCN(Cc3cn[nH]c3C3CCCCC3)C2)c1 (stereo unspecified),3.6%,-2.6%,-29.5%,-23.4%,u,-16.1
Cc1cccc(C)c1NC(=O)c1cc(S(N)(=O)=O)c(Cl)cc1O,x,x,3.9%,x,0.4%,x
CCc1cc(/C(Cc2ccccn2)=N\O)c(O)cc1O,7.8%,10.8%,u,-19.0%,-29.1%,-6.3
CC(=O)C[C@H]1c2cc(F)cc(F)c2S(=O)(=O)N1C1CCN(Cc2ccccc2)CC1,x,-20.1%,5.62µM*,2.7%,3.98µM*,x
O=C(Nc1ccc(CN2CCS(=O)(=O)CC2)cc1)c1ccc(F)cc1,-5.7%,5.2%,0.3%,2.1%,4.4%,-2.3
Cc1cc(C)c(NC(=O)/C(=C/c2ccccc2)c2ccccc2)c(C)c1,-13.7%,u,23.1µM*,-11.1%,20.6µM*,0.0
CCOc1ccc2nc(NC(=O)c3cnccn3)sc2c1,7.3%,25.0%,23.1µM*,-19.0%,23.1µM*,-16.0
COc1ccc2c(c1)c(C(C)=O)c(C)n2-c1ccccc1OC,x,26.2%,-19.1%,43.9%,u,u
O=C(NCCOc1ccc(F)cc1)C1CCC(=O)N(CC2CCCCC2)C1 (stereo unspecified),2.0%,-12.9%,-23.3%,-2.8%,u,-8.1
O=C(NCC1Cc2cc(F)cc(-c3cnccn3)c2O1)c1cccc(Cl)c1 (stereo unspecified),x,x,u,x,18.4µM*,x
Cn1c(SCc2nc(-c3ccc(Cl)cc3)no2)nnc1-c1ccco1,3.7%,-5.6%,-22.3%,-34.7%,u,13.6
CC(=O)c1ccc(N2CCN(C(=O)Nc3ccc(F)cc3F)CC2)cc1,1.1%,-19.9%,u,-11.0%,-22.3%,-10.4
O=C(COc1ccccc1Cl)N1CCN(c2ccccn2)CC1,x,-8.3%,-12.8%,-20.5%,-15.2%,4.6
Cc1cc(NO)c(C(C)C)cc1N=O,-5.4%,-13.4%,8.2µM*,-19.0%,10.3µM*,-85.4*
CCCCn1c(SCC(=O)NC2CC2)nc2ccccc2c1=O,1.7%,3.0%,3.1%,-1.9%,5.3%,-4.4
O=C(Nc1ccccc1Cl)c1cnccn1,0.0%,32.6%,6.1%,1.5%,5.3%,-6.2
CCC[N+](C)(C)c1ccc(/C=C/c2ccncc2)cc1,x,43.7%,0.355µM*,-33.0%,0.355µM*,x
Cn1nc(C(=O)NCC(c2cccs2)N2CCOCC2)c2ccccc2c1=O (stereo unspecified),1.1%,u,25.9µM*,-14.5%,16.4µM*,37.2
